Sampled rows, rich in hits. Any-hit rate of the full collection: about 5.5%.
RORgamma inh = qHTS for inhibitors of ROR gamma transcriptional activity; Nuclear receptor ROR-gamma (Mus musculus), P51450; Drosophila S2 Gal4-RORgamma UAS-luciferase reporter, 20 h; Potency, µM (titrated, usually from 53.6 µM), hits mostly inhibitors; 5.4% of 310,000 active; AID 2551, 2010; note: nearly all actives have a fitted effect of over 60% in size
Target sequence (P51450 whole entry, looked up, the tested form may be a part): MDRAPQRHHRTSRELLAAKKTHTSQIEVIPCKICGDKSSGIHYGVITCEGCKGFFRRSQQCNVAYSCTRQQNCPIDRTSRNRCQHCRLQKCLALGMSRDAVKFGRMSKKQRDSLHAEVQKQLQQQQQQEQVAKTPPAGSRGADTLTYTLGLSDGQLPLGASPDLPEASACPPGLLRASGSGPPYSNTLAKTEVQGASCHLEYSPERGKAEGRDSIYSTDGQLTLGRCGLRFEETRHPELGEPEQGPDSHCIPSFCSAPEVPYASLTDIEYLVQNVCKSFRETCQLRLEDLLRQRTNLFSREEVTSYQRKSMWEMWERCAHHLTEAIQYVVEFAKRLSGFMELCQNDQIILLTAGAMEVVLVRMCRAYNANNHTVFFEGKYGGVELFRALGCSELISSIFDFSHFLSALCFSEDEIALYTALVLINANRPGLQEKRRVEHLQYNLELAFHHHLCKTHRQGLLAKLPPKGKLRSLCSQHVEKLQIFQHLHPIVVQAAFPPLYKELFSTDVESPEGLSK
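Stable Schneider cell line, Gal4 DNA-binding domain fused to ROR gamma, UAS-luciferase. Cmpd 1 hr RT → CuSO4 700 uM final → 20 hr RT → luciferase reagent 10 min → luminescence.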
MBNL1 CUG block = qHTS Assay for Inhibitors of MBNL1-poly(CUG) RNA binding. Muscleblind-like protein 1 (Homo sapiens), Q9NR56. TR-FRET MBNL1-His/biotin-(CUG)12 binding, 665/545 ratio. Potency, µM (titrated, usually from 57.5 µM), most hits filed as inhibitors. 0.036% of 280,000 active. AID 2675, 2010; active = well fitted inhibition curve with a large enough effect in the signal ratio, with a control signal flat, not every such curve was filed as active; inconclusive = small, poorly fitted or top-dose-only effect, or effect the other way, or a change in a side signal; inactive = no such curve, though single readings can be large or run the other way; the % refers to the signal ratio
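MBNL1-His + Biotin-(CUG)12, cpd titration 92 nM–58 uM; Tb anti-His Ab 0.055 ng/ul, SA-XL665 5 nM (final); 60 min RT; ratiometric 665/545 nm, Ex 340 nm; normalized to buffer and full-complex controls.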
CBFb-RUNX1 inh = qHTS Assay for Compounds Blocking the Interaction Between CBF-beta and RUNX1 for the Treatment of Acute Myeloid Leukemia; AID 1477, 2009; AlphaScreen CBFb-His/RUNX1-biotin binding, biochemical; 230,000 tested, under 10 active; Potency, µM (doses to about 59.8 µM), hits mostly inhibitors
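CBFb-His/RUNX1-biotin, 30 nM each, preincubated 20 min RT; compound 15 min RT; Ni + streptavidin beads 50 ng each, 90 min RT; AlphaScreen read.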
CtBP-E1A inh = qHTS Assay for Inhibitors of the CtBP/E1A Interaction. AID 651724, 2012. AlphaScreen GST-E1A/His-CtBP binding, 1536-well; active compounds read low. 0.49% of 340,000 active. CtBP / adenovirus E1A interaction (AlphaScreen). activity change, % (concentration not given with the values); in the data active = activity change below about -65%; inconclusive = mostly about -30% to -63%
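AlphaScreen with 125 nM GST-E1A and 125 nM His-CtBP (5X stocks) in Tris pH 8.0, 300 mM NaCl, BSA, Tween 20, TCEP. Compounds preincubated 2 h at 37 deg C, then glutathione donor/nickel acceptor beads added for 1 h at 37 deg C in dark.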
Gal4-VP16 FLuc = VP16 counterscreen qHTS for inhibitors of ROR gamma transcriptional activity; Potency, µM (doses to about 53.6 µM), actives largely listed as inhibitors; AID 2546, 2010; Drosophila S2 Gal4-VP16 UAS-luciferase, luminescence, 20 h; 3.5% of 310,000 active;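 note: Gal4-VP16 expression switched on by copper sulfate through the metallothionein promoter; nearly all actives have a fitted effect of over 50% in size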
Six1-Eya2 blk = qHTS Assay for Inhibitors of the Six1/Eya2 Interaction; AlphaScreen GST-Six1/His-Eya2 binding, biochemical; active compounds read low; activity change, % (concentration not given with the values); 0.56% of 360,000 active; in the data active = activity change below about -65%; inconclusive = mostly about -30% to -63%
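Compounds are tested against tagged Six1 and Eya2 proteins bridged by glutathione donor and nickel acceptor beads; after a one-hour incubation at 37 °C without light, AlphaScreen emission is recorded.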
A number is an active result; . = inactive; ? = inconclusive; / = no result given; [ ] = another dose, or the depositor's remark. Unless noted, calls come from the whole dose curve; as a rule, active = well fitted curve in the direction sought with a large enough effect; inconclusive = small, poorly fitted or top-dose-only effect, or another doubt; inactive = no such curve, though single readings can be large; an effect the other way counts as inactive or inconclusive.

SMILES | RORgamma inh | MBNL1 CUG block | CBFb-RUNX1 inh | CtBP-E1A inh | Gal4-VP16 FLuc | Six1-Eya2 blk
CCOc1ccccc1C(=O)NCC(=O)OCCOc1cccc(Cl)c1 | . | . | / | . | . | .
CC(C)C[C@H](NC(=O)c1nc[nH]c1C(=O)NCC(=O)OCc1ccccc1)C(=O)OCc1ccccc1 | . | . | / | . | ? | .
CC(C1CC2CCC1C2)n1c(-c2cccs2)n[nH]c1=S (stereo unspecified) | 0.79µM | . | . | . | ? | .
CCc1c(C)sc(NC(=O)c2noc(C)c2[N+](=O)[O-])c1C#N | 18µM | . | . | / | ? | .
O=C(Nc1ccc(Br)cc1)c1cc([N+](=O)[O-])cc([N+](=O)[O-])c1 | .[1.91 µM] | ? | / | . | ? | .
COc1cc2c(cc1NC(=O)COc1ccccc1OC)oc1ccccc12 | . | . | . | . | .[0.365 µM] | .
COc1nc(N)nc2c1ncn2C1OC(CO)CC1O (stereo unspecified) | / | / | / | . | / | .
c1ccc(-c2ccccn2)nc1 | . | . | . | . | . | .
Cc1cc(C)nc(N/N=C/c2ccccc2OCc2ccc(Br)cc2)n1 | 7.1µM | . | . | . | ? | .
CCOc1ccccc1N1CCN(C(=S)NC(=O)C23CC4CC(CC(C4)C2)C3)CC1 | 3.5µM | / | . | . | 3.5µM | .
Nc1c(-c2ccccc2)cnn1-c1ccc(C(=O)O)cc1 | 10µM | . | . | . | ? | .
COc1ccc(C2/C=C\CN(C(=O)CC(C)(C)C)C(C)C(=O)N2Cc2ccc(F)cc2)cc1 (stereo unspecified) | ? | / | . | / | . | /
O=C(C[n+]1ccccc1)N/N=C/c1cc(Br)ccc1F | / | / | / | . | / | .
COc1ccc2c(c1)O[C@@H](c1ccc3c(c1)OCO3)[C@H](OC(=O)N[C@H]1CCCc3ccccc31)C2=O | . | / | . | / | . | /
CCOc1nc(NC2CCCC2)nc(N2CCC(C)CC2)n1 | .[1.91 µM] | . | / | . | ? | .
Cc1ccc(C2CCN(C(=S)NC(C)(C)C)C2)cc1 (stereo unspecified) | ? | . | . | . | . | .
O=C(Nn1cc(C(=O)Nc2ccccc2F)c2ccccc2c1=O)c1cnccn1 | ? | . | . | ? | ? | -78
O=C1c2cccc3c([N+](=O)[O-])ccc(c23)C(=O)N1c1nccs1 | 5.6µM | ? | . | . | 5µM | .
CC(C)=CCC/C(C)=C/C=N/NC(=O)c1cccc([N+](=O)[O-])c1 | 1.58µM | . | . | . | 1.41µM | .
Cc1cc(/C=C\c2ccccc2)nc2ccccc12 | 11µM | . | ? | . | . | .
O=C(N/N=C/c1ccc(Br)s1)c1ccncc1 | 0.79µM | ? | . | . | 1µM | ?
O=C(COc1ccc(-c2nnco2)cc1)N1CCOCC1 | / | / | / | . | / | .
Clc1nnc(N/N=C/c2ccccc2)c2ccccc12 | 10µM | . | . | ? | ? | ?
O=c1cc(-c2ccccc2)[nH]n1-c1nc2ccccc2s1 | 8.9µM | . | . | . | ? | .
S=C(NCCC1=CCCCC1)Nc1ccc(Cl)cc1 | 3.5µM | . | . | . | ? | .
SMILES | RORgamma inh | MBNL1 CUG block | CBFb-RUNX1 inh | CtBP-E1A inh | Gal4-VP16 FLuc | Six1-Eya2 blk
O=C(OCCOc1cccc(Cl)c1)c1cc(S(=O)(=O)N2CCCCC2)ccc1N1CCOCC1 | / | / | / | . | / | .
COc1ccc(-c2c[n+](CC(=O)OC3CC(C)CCC3C(C)C)c3n2CCC3)cc1 (stereo unspecified) | ? | . | . | . | 7.94µM | .
CCOC(=O)c1cnc(-n2nc(C)cc2C)nc1Nc1ccc2c(c1)OCO2 | .[10 µM] | . | . | / | . | /
Cc1ccc(C(C)C)cc1S(=O)(=O)Nc1ccncc1 | . | . | / | / | . | .
CCN(CC)CCn1c(=S)[nH]c2cc(C(=O)NCc3ccc(C)cc3)ccc2c1=O | . | . | / | . | . | .
O=[N+]([O-])c1ccc(S(=O)(=O)NNC(=S)NCCc2ccccc2)cc1 | 8.9µM | ? | / | . | 11µM | .
Cc1ccc(/C=N/Nc2cc(C)nc(NCc3ccccc3)n2)cc1 | 20µM | / | . | . | ? | .
CCc1ccc(-c2nc(CS(=O)CC(=O)NCc3ccccc3)c(C)o2)cc1 (stereo unspecified) | ? | . | / | . | . | .
O=C(NC(=S)N(Cc1ccccc1)Cc1ccccc1)c1ccccc1F | 0.25µM | . | . | . | 0.71µM | .
O=C(Nc1nnc(-c2ccc(F)cc2)o1)c1cc(Cl)sc1Cl | 3.2µM | / | . | . | 2.5µM | .
Cc1ccccc1C(=O)O/N=C/c1c(N2CCOCC2)n(C)c2ccccc12 | 1µM | . | . | . | 2.8µM | .
S=C(NC1CC2CCC1C2)N1CCN(c2cccc(Cl)c2)CC1 (stereo unspecified) | 22µM | . | . | . | . | .
Cc1ccc(NC(=O)CN(C)C(=O)COc2ncnc3ccc(Br)cc23)cc1 | / | / | / | . | / | .
COc1cc(OC)cc(C(=O)NNC(=S)NCc2ccco2)c1 | . | . | . | . | . | .
CC(=O)c1sc(NC(=O)c2ccc(COc3ccccc3Cl)o2)nc1C | . | . | / | . | . | .
Cc1ccccc1NNC(N)=S | ? | . | . | . | ? | .
CCN1CNC(=S)N(Cc2ccccc2)C1 | 15.8µM | . | . | . | ? | .
CC(=O)NC(c1cccs1)c1cc([N+](=O)[O-])c2cccnc2c1O (stereo unspecified) | 6.3µM | ? | . | -87 | 16µM | -89
O=C(N/N=C/c1c(O)n(-c2ccccc2Cl)c(=O)c2ccccc12)C1COc2ccccc2O1 (stereo unspecified) | 3.98µM | . | . | . | 2.82µM | .
CN(C)c1nc(=S)nc(NCc2ccccc2)[nH]1 | . | . | . | . | .[10 µM] | .
O=C(NCC(c1ccco1)N1CCCCC1)c1cccc(NS(=O)(=O)c2ccc(Br)cc2)c1 (stereo unspecified) | / | / | / | . | / | .
O=C(NNS(=O)(=O)c1ccc2ccccc2c1)c1cc(-c2ccccn2)nc2ccccc12 | . | . | . | . | 7.9µM | .
O=C(/C=C/c1ccc([N+](=O)[O-])cc1)c1cccs1 | . | / | . | . | . | .
CC(=O)Nc1cc2c3ccccc3ccc2c2ccccc12 | / | / | / | . | / | .
O=C(Nc1ccccc1[N+](=O)[O-])C1COc2ccccc2O1 (stereo unspecified) | . | ? | / | ? | . | ?
COc1ccc(OC)c(NC(=O)COC(=O)CCCN=C2NS(=O)(=O)c3ccccc32)c1 | / | / | / | . | / | .

Assay outcomes deposited in PubChem BioAssay by National Center for Advancing Translational Sciences (NCATS).
